The list is not random: actives were taken first. Their share in the collection is about 0.74%.
GRP78 ERSR act: inducers of ER stress response in human glioma cells; U87-MG GRP78 promoter luciferase reporter, 16 h; hit rate 0.02% among 420,000; Potency, µM, inactives show at the highest dose activation, actives largely listed as activators; AID 602332; also: potency is read from the fitted curve at half-maximal effect; series mostly up to about 76 µM; % of control where 0% means no effect; nearly all actives have a fitted effect of over 35% in size
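Stably transfected U87-MG glioma cells carrying a GRP78-based luciferase sensor; 16 h compound incubation. Luminescence end-point read 10 min after Bright-Glo addition at room temperature.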
Vif-A3F inh: inhibitors of Vif-A3F interaction | HeLa A3F-eYFP + Vif (tagged APOBEC3F with the HIV-1 protein that degrades it), YFP fluorescence increase | hit rate 0.2% among 390,000 | Potency, µM (top dose mostly 46.1 µM), inactives show at the top dose activity, negative = active | AID 602313; also: potency is read from the fitted curve at half-maximal effect; % of control where 0% means no effect; nearly all actives have a fitted effect of over 65% in size
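Fluorescence increase (Ex 488/Em 500-530) after overnight compound treatment at 37 deg C flags inhibition of Vif-driven A3F-eYFP loss in stable HeLa A3F-eYFP/Vif cells seeded overnight beforehand.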
PINK1 modulator: modulators of PINK1 expression; hit rate 0.2% among 410,000; Potency, µM (doses to about 76.6 µM), inactives show at the highest dose activation (PINK1 increase), usual class: activators; PINK1 immunofluorescence, high-content cytometry, 24 h; active = well fitted activation curve with a large enough effect; inconclusive = small, poorly fitted or top-dose-only effect; cell line not stated here; also: potency is read from the fitted curve at half-maximal effect; % of control where 0% means no effect; nearly all actives have a fitted effect of over 65% in size
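Decision-based qHTS: stable cells, 24 h exposure to five compound concentrations, CCCP as control. Fixed cells stained for PINK1 plus nuclear, mitochondrial and cell markers, cytometer read.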
pAkt inh: Akt phosphorylation inhibition. hit rate 0.32% among 360,000. AID 651550. activity change, % for hits at 50 µM. Neuro2A IGF-stimulated pAkt S473 HTRF, 20 min; hits give low values; in the data active = activity change below about -80%; inconclusive = mostly about -51% to -80%; also: % is scaled to controls: 0 for no effect and ±100 for the full control effect
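Neuro2A cells in DMEM with 0.5% FBS, overnight at 37 deg C, given compound at single 50 µM final, then IGF (6 nM final) for 20 min at 37 deg C. Lysed; phospho-Akt Ser473 by HTRF after 24 h, 665/615 ratio.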
LDHA inh: inhibitors of human lactate dehydrogenase A | purified LDHA, NADH/diaphorase-resazurin fluorescence; hits give low values | hit rate 0.15% among 480,000 | activity change, % (values are at about 110 or 230 µM); in the data active = activity change below about -30%; inconclusive = mostly about -25% to -30%;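 also: plate controls were DMSO wells for no effect and wells without enzyme for full effect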
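LDH5 2 nM; NADH 0.06 mM, pyruvate 0.2 mM; 200 mM Tris pH 7.4, EDTA, Tween-20; 5 min RT. Detection: diaphorase 0.133 mg/mL + resazurin 37 µM, fluorescence ex540/em590 at 0 and 20 min; normalized to enzyme-free and DMSO wells.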
Vif-APOBEC3G blk: blocks the Vif interaction with human APOBEC3G | Q9HC16 | HeLa A3G-eYFP + Vif (tagged APOBEC3G with the HIV-1 protein that degrades it), YFP fluorescence, overnight | Potency, µM (titrated, usually from 46.1 µM), inactives show at the highest dose activity, negative = active, usual class: inhibitors | hit rate 0.076% among 410,000; also: potency is read from the fitted curve at half-maximal effect; % is scaled to controls: 0 for no effect and ±100 for the full control effect; nearly all actives have a fitted effect of over 60% in size
Target sequence (Q9HC16 whole entry, looked up): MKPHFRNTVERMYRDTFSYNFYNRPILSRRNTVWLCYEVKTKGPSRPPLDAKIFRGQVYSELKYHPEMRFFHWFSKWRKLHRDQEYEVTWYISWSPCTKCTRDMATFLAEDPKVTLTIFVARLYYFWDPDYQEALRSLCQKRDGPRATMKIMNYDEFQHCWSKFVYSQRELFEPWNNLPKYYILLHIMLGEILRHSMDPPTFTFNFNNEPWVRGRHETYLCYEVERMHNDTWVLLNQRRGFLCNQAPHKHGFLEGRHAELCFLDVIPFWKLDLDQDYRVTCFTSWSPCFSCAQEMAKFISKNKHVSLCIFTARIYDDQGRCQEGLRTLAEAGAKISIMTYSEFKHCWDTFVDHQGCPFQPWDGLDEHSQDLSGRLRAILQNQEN
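Read-out is eYFP fluorescence (Ex 488/Em 500-530) from Vif-expressing HeLa A3G-eYFP cells; more signal means A3G escaped Vif-mediated degradation. Cells plated overnight, compound pinned in, incubated overnight at 37 deg C.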
Numbers without * were called inactive; i = inactive; ? = inconclusive; nt = no result given; [ ] = dose if it differs, or a comment. Unless noted, calls follow the shape of the dose curve; as a rule, active = well fitted curve in the direction sought with a large enough effect; inconclusive = small, poorly fitted or top-dose-only effect, or another doubt; inactive = no such curve, though single readings can be large; an effect the other way counts as inactive or inconclusive.

SMILES | GRP78 ERSR act | Vif-A3F inh | PINK1 modulator | pAkt inh | LDHA inh | Vif-APOBEC3G blk
COc1ccc(C(=O)C(C)[n+]2ccc(C)c3ccccc32)cc1[N+](=O)[O-] (stereo not drawn) | 3.2% | ? | -0.9% | i | -3.1 | 5.62µM*
CCOC(=O)c1ccc(N2C(=O)c3n[nH]c(C)c3C2c2ccc(Cl)cc2Cl)cc1 (stereo not drawn) | nt | nt | nt | nt | -10.3 | nt
O=c1c2ccc(F)cc2sn1-c1ccccc1 | -12.8% | -24.7% | 8.9% | i | -13.4 | -12.7%
Cn1c(N)c(C(=O)COC(=O)C2CCC(C(C)(C)C)CC2)c(=O)n(C)c1=O (stereo not drawn) | -3.5% | -3.4% | 5.1% | -107.7%* | -10.7 | -5.6%
CC(=O)c1ccc(NC(=O)Nc2ccc3snnc3c2)cc1 | -2.3% | -4.7% | ? | nt | -7.0 | -4.6%
c1ccc2[nH]c(NN=C3CCCCCC3)nc2c1 | -5.1% | 22.4µM* | 1.6% | i | -12.0 | 0.5%
CC(=O)c1c(C)[nH]c(C(=O)NCCc2ccccc2)c1C | -5.3% | -3.8% | -5.1% | -117.4%* | -5.1 | -4.8%
CC(=O)Nc1sc2c(c1-c1nc3ccccc3s1)CCN(C(C)C)CC2 | nt | nt | nt | nt | 5.8 | nt
Oc1ccc(/C=N/NC(=S)NCc2ccco2)cc1 | 3.7% | -11.0% | -1.8% | -115.7%* | -2.8 | 0.4%
Cc1ccc(/C=N/NC(=O)c2cc(C)oc2C)cc1 | -3.3% | 14.1% | 6.5% | i | -13.4 | 7.94µM*
Cc1ccc(NC(=O)CN2CCOCC2)cc1S(=O)(=O)N1CCCCC1 | -3.7% | -13.2% | 1.4% | i | -2.2 | -0.3%
COc1ccccc1Oc1ccc(N/C=C/C(=O)c2ccc(Cl)cc2)cc1 | nt | nt | nt | nt | 5.4 | nt
COc1ccc(/C=N/NC(=O)c2cccnc2)cc1CSc1ccccn1 | -1.6% | -2.7% | 8.2% | i | -0.6 | 7.08µM*
Cc1ccccc1-c1cc(C(=O)Nc2nn[nH]n2)c2ccccc2n1 | nt | nt | nt | nt | -3.4 | nt
CCOC(=O)C1=C(C)Nc2nc(SCc3ccc(F)cc3)nn2C1c1cccs1 (stereo not drawn) | nt | nt | nt | nt | 0.5 | nt
CC(C)(C)n1ncc2c(=O)n(CC(=O)c3ccccc3)cnc21 | 0.8% | -7.7% | -0.1% | -115.4%* | -0.9 | -1.2%
O=C(OCc1cccc2ccccc12)c1cc2ccccc2[nH]1 | nt | nt | nt | nt | 10.0 | nt
O=C(Cc1ccc(Br)cc1)Nc1ncc([N+](=O)[O-])s1 | -4.4% | -12.4% | 25.1µM* | i | -5.0 | 0.4%
O=C1/C(=C/c2ccc(N3CCCC3)cc2)NC(=S)N1C1CC1 | 2.6% | 11.2µM* | ? | i | 4.3 | 5.62µM*
Cc1c(NC(=O)c2cc(-n3cnnc3)ccc2Cl)cccc1-c1nc2ccccc2s1 | 9.2% | -7.4% | 7.4%[38.3 µM] | -87.9%* | -4.5 | -0.1%
CCOC(=O)c1c(NC(=O)c2cc(=O)c3c(C)cc(C)cc3o2)sc2c1CCC2 | -0.8% | -6.1% | 31.6µM* | nt | -0.7 | -7.2%
Cc1c(NC(=O)C2CCN(S(=O)(=O)Cc3ccccc3F)CC2)c(=O)n(-c2ccccc2)n1C | nt | nt | nt | nt | 2.1 | nt
CCCCCc1ccc(CC(=O)Nn2c(C)nc3ccccc3c2=O)cc1 | -1.4% | -8.2% | -4.4%[38.3 µM] | i | 3.5 | 1.2%
CC(Nc1ccc(N2CCOCC2)cc1)c1nc2scc(-c3cccs3)c2c(=O)[nH]1 (stereo not drawn) | nt | nt | nt | nt | 12.4 | nt
COc1cc(/C=C(\C#N)c2ccccn2)ccc1OCC(=O)Nc1ccc(Br)cc1 | -2.9% | 8.0% | 3.8% | i | -5.0 | 3.2%
CC(=O)c1c[nH]cc1C | nt | nt | nt | nt | 0.0 | nt
Cc1ccc(C(=O)NCCn2c(N)c(C#N)c3nc4ccccc4nc32)cc1 | -0.2% | 22.4µM* | ? | i | -0.3 | ?

Assay outcomes as filed in PubChem.
